In PubChem BioAssay AID485395 (ICCB-Longwood Screening Facility, Harvard Medical School, 2010) one finds inhibition data, which are given here for 105 compounds.

Usually inhibition stands for the change of the read-out against control, counted positive when it falls.

Among all 120,000 compounds or so, about 55 (0.05%) were called active. What follows is part of a selection rich in actives, with near analogues and random picks from the rest. A number with no mark means an inactive call. Rule as the data show it: active = inhibition above about 25% (passing the limit was not always enough); inactive = the rest.

This assay concerns replicative DNA helicase (DnaC/DnaB), Staphylococcus aureus. The assay can be described thus: inhibitors of S. aureus replicative helicase, primary screen, biochemical, fluorescence unwinding readout (AID 485395).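 Also: 0% = mean of negative control wells and 100% = mean of positive control wells.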 As to conditions: purified S. aureus helicase, fluorescence unwinding assay; stronger effect = higher value; concentration not given here.
For `CC(Sc1nncn1C)C(=O)NCCC1=CCCCC1` (stereo not given), the inhibition is 9%.

As to `Cc1[nH]n(-c2ccccc2)c(=O)c1CCC#N`, the inhibition was -6%.

On to `NCC1CCN(Cc2ccccc2Cl)CC1`, for which the inhibition was -10%.

On to `CCOc1ccc(CCNC(=O)Nc2ccc(C)c(C)c2)cc1OCC`, for which the inhibition is -3%.

As to `CC1=Nc2nc(N3CC(C)OC(C)C3)c(C#N)c3c4c(nc(c23)N1)N(c1ccccc1)C(=O)C4` (stereo not given), the inhibition is 54% (active).

As for `CCS(=O)(=O)N1CCC(C(=O)OCC(=O)c2cc(C)n(C(C)C)c2C)CC1`, the inhibition was -5%.

In the case of `COC(=O)c1sc(NC(=O)Cn2cnc3sccc3c2=O)c(C(=O)OC)c1C`, the inhibition was -7%.

`Cc1cc(=O)n(-c2cccc(C(F)(F)F)c2)[nH]1`: the inhibition is -1%.

In the case of `CC1(C)C=C(C(=O)N2CCCCC2)C(C)(C)N1`, the inhibition is 5%.

For the compound `CN(C)c1ccc(NC(=O)CSc2nnc(C3CC3)n2N)cc1`, the inhibition is -15%.

`O=C(O)c1cccc(N2C(=O)/C(=C\c3ccc4c(c3)OCO4)SC2=S)c1`: the inhibition was 15%.

Take `Cn1c(-c2ccco2)nn(C2CC(=O)C3OCC2O3)c1=S` (stereo not given): the inhibition was -1%.

For the compound `Nc1nc(N)nc(SCC(=O)N2N=C(c3ccc4ccccc4c3)CC2c2ccccc2)n1` (stereo not given), the inhibition was -3%.

On to `COc1ccc(-c2cc3c(n2Cc2ccc(F)cc2)CC(C)(C)CC3=O)cc1`, for which the inhibition is -11%.

As to `Cc1cc(C(=O)N2CCC(C)CC2)c(C)n1-c1ccc(F)cc1`, the inhibition was 23%.

In the case of `CCCNc1cc(C)nc2nc(-c3ccc(OC)cc3)nn12`, the inhibition was 12%.

Consider `Cc1ccc2[nH]c(=O)c3cc(C(=O)N4CCCc5ccccc54)sc3c2c1`, for which the inhibition was 8%.

With `CCOC(=O)COc1ccc2cc(-c3nc4ccccc4s3)c(=O)oc2c1`, the inhibition is -176%.

As for `Cc1cn2ccccc2c1P(=Nc1ccccc1)(N1CCOCC1)N1CCOCC1`, the inhibition is 7%.

Turning to `O=C1NC(c2ccccn2)Nc2sc3c(c21)CCCC3` (stereo not given), the inhibition is 9%.

Consider `NNC(=O)CNC(=O)c1cccc2ccccc12`, for which the inhibition is 17%.

In the case of `Cc1cc(CNCc2nnc3ccccn23)c(C)n1-c1ccnn1C(C)C`, the inhibition is 7%.

`CCOC(=O)c1sc2nc(CN3CCCCC3)nc(NC3CC3)c2c1C`: the inhibition is 16%.

`COc1ccc(C(CC(=O)O)NS(=O)(=O)c2ccccc2F)cc1OC` (stereo not given): the inhibition is -3%.

Take `Cc1noc(C)c1COC(=O)c1cccc(S(=O)(=O)N(C)C2CCCCC2)c1`: the inhibition is -11%.

Take `COc1cccc(N=Nc2c(O)[nH]c(=O)[nH]c2=O)c1`: the inhibition is 7%.

For the compound `CCOC(=O)c1cnc2c(C)c(C)ccc2c1NCCCN(C)C`, the inhibition is 65% (active).

With `CCc1ccccc1NC(=O)Cn1ncc2c(=O)oc3ccccc3c21`, the inhibition was 4%.

In the case of `Cc1nc(-c2ccccc2)sc1C(=O)NCC1CCCO1` (stereo not given), the inhibition is -20%.

Regarding `Cc1[nH]c2ccccc2c1SCCNC(=O)C(C)C`, the inhibition is -17%.

Consider `COC(=O)N/N=C(\C)c1ccc2c(c1)Nc1ccccc1S2`, for which the inhibition was 8%.

For the compound `Cc1cc(C)c2nc(-c3ccco3)cc(C(=O)O)c2c1`, the inhibition is 5%.

`CCSc1nsc(SCC)c1C(=O)O`: the inhibition is -3%.

Take `O=C(CSc1ccc2nnc(-c3cccc(F)c3)n2n1)NCc1ccccc1`: the inhibition is -3%.

Consider `Cc1ccc(O)c(NC(=O)c2cccs2)c1`, for which the inhibition was 8%.

On to `Nc1c(C(=O)Nc2ccccc2C(F)(F)F)sc2[nH]c(=O)c(C(=O)O)cc12`, for which the inhibition is 15%.

For `CC1CCC(C(=O)NC(C(=O)N2CCN(Cc3ccccc3)CC2)C(C)C)CC1` (stereo not given), the inhibition was 0%.

On to `N#CCCn1cc(/C=c2\sc3nc4ccccc4n3c2=O)c(-c2ccc(F)cc2)n1`, for which the inhibition is 4%.

In the case of `COc1ccc(N2CCN(c3nc(N)c4c(N)nc5c(c4c3C#N)CC(=O)N5C)CC2)cc1`, the inhibition was 9%.

Turning to `NC(=O)COC(=O)/C=C/c1ccc(S(=O)(=O)N2CCOCC2)cc1`, the inhibition was -10%.

`COc1ccc(-n2nc(C(=O)NCC(=O)N3CCOCC3)c3ccccc3c2=O)cc1`: the inhibition is -25%.

As for `Cc1sc2nc(CN3CCCC3)nc(NC(C)C)c2c1C`, the inhibition is -5%.

Turning to `Cc1c(/C=N/NC(N)=S)c2ccccc2n1C`, the inhibition was -2%.

Consider `Cc1nn(C)c(Cl)c1S(N)(=O)=O`, for which the inhibition was 8%.

Regarding `CC(C)C(NC(=O)c1ccco1)C(=O)N1CCC(Cc2ccccc2)CC1` (stereo not given), the inhibition is -7%.

For the compound `NC(=O)C12CC3CC(CC(Cl)(C3)C1)C2`, the inhibition was -9%.

`COc1ccc(/C=C/C(=O)CC(=O)c2ccccc2O)cc1`: the inhibition was -17%.

For `O=C(COC(=O)c1ccc(N2CCCC2=O)cc1)c1ccc(OC(F)F)cc1`, the inhibition is -5%.

Turning to `CC(=O)Nc1nonc1Nc1csc(CC#N)n1`, the inhibition was -1%.

On to `COC(=O)c1c(Cn2cc(Br)ccc2=O)nc2ccccc2c1C`, for which the inhibition was 0%.

`COc1ccc2c(=O)c(-c3ccc(F)cc3)coc2c1`: the inhibition is 0%.

In the case of `CC(C)CCNS(=O)(=O)c1ccc2[nH]c3c(c2c1)CCCC3`, the inhibition was -2%.

With `COC(CNC(=O)c1c[nH]c2ccc(S(=O)(=O)N(C)c3ccc(C(C)C)cc3)cc2c1=O)OC`, the inhibition is -3%.

For the compound `CCN(C(=O)Cc1noc2ccccc12)c1cc(OC)ccc1OC`, the inhibition is 9%.

For the compound `NC(=O)CN1CCN(Cc2cccc3ccccc23)CC1`, the inhibition was 3%.

Consider `COc1cc(C)c2c(=O)c(-c3csc(C)n3)coc2c1`, for which the inhibition was -19%.

On to `O=S1(=O)CC=C(S(=O)(=O)c2ccccc2)C1`, for which the inhibition was 2%.

Consider `CCN(Cc1ccc(Cl)s1)Cn1c(CO)nc2ccccc21`, for which the inhibition is -6%.

Take `COCC(C)n1c(C)cc(C2=NNC(=Nc3ccc(F)cc3F)SC2)c1C` (stereo not given): the inhibition was 16%.

Turning to `CCn1nc(C(=O)OCCCCN2C(=O)c3ccccc3C2=O)c2ccccc2c1=O`, the inhibition was -20%.

Regarding `CN1C2=C(C(=O)CCC2)C(c2ccc(O)c(Cl)c2)C2=C1CCCC2=O`, the inhibition is 10%.

Take `CCOc1cccc(C(=O)NN2CCOCC2)c1`: the inhibition was -7%.

`Nc1nnnn1/N=C/c1cccc(Br)c1`: the inhibition is 4%.

Take `CCOC(=O)c1c(Cc2cccc(C)c2)c[nH]c1-c1ccccc1`: the inhibition was 9%.

On to `O=C(CN1CCC(c2nc(-c3ccncc3)n[nH]2)CC1)N1CCN(c2ccccc2F)CC1`, for which the inhibition is -6%.

On to `CCNC(=O)C1CCN(c2ncnc3c2nc2n3CCCCC2)CC1`, for which the inhibition is -22%.

On to `Cc1cnc(C(=O)Nc2ccc(S(=O)(=O)NC(C)C)cc2)cn1`, for which the inhibition was -1%.

With `NNC(=O)CCCc1nc2ccccc2s1`, the inhibition was 4%.

For `Cc1cc(C)cc(NC(=O)N2CCC3(CC2)OCCO3)c1`, the inhibition is 24%.

With `CC(C)Cn1c(SCC(=O)Nc2ccccc2)nc2ccccc21`, the inhibition was 14%.

Turning to `O=C(COC(=O)C1CC1)c1ccccc1Br`, the inhibition is -9%.

Regarding `CC1CC(=O)Nc2ccccc2N1C(=O)CSc1ccc2c(c1)OCCCO2` (stereo not given), the inhibition was 15%.

Regarding `Cc1c(/C=C(\C#N)C(=O)O)cc(C#N)n1C`, the inhibition was -11%.

On to `CCC(Sc1nnc(-c2cc3occc3n2C)n1-c1ccccc1C)C(=O)Nc1ccc(C)cc1` (stereo not given), for which the inhibition was 10%.

With `CN1C/C(=C/c2ccc3c(c2)OCCO3)C(=O)/C(=C/c2ccc3c(c2)OCCO3)C1`, the inhibition is 8%.

`COc1ccccc1N=Cc1c(O)n(-c2ccccc2OC)c(=O)[nH]c1=O`: the inhibition was 8%.

For `CCCCNC(=O)Cn1c(-c2ccc(C)cc2)noc1=O`, the inhibition is 10%.

`c1ccc(CCNCc2cn[nH]c2-c2cccs2)cc1`: the inhibition was -16%.

Take `Cc1ccc(-c2nc(C#N)c(NCc3ccc4c(c3)OCO4)o2)cc1`: the inhibition is 5%.

On to `Cc1occc1-c1nnc(SCc2ccc(C(C)(C)C)cc2)n1N`, for which the inhibition was -3%.

As for `COc1ccc(C(=O)n2c(SC)nc3ccccc32)cc1OC`, the inhibition is -17%.

Regarding `COc1ccc(NC(=O)c2ccoc2COc2ccc(C)cc2)cc1`, the inhibition is 0%.

On to `Cc1ccc(C)c(OC(=O)NC(C)(C(F)(F)F)C(F)(F)F)c1C`, for which the inhibition is 1%.

As for `NS(=O)(=O)c1ccc(CNC(=O)c2cccc3cccnc23)cc1`, the inhibition is -13%.

As to `COCCNC(=O)Cn1cc(/C=C2\C(=O)NC(=O)N(C3CCCCC3)C2=O)c2ccccc21`, the inhibition is -31%.

`Cc1noc(N)c1C(=O)OCc1ccc(COC(=O)c2c(C)noc2N)cc1`: the inhibition is -28%.

Regarding `O=S1(=O)CCC(n2nnnc2-c2ccc(Cl)cc2)C1` (stereo not given), the inhibition was 13%.

For the compound `CC1(C)CC(NS(C)(=O)=O)CC(C)(C)N1O`, the inhibition was 20%.

Turning to `CCOc1ccc(-n2c(CSc3nc(C)cc(C)n3)nnc2SC)cc1`, the inhibition is 27%.

As for `Cc1nc2cc(N=Cc3ccc(Cl)cc3)ccc2n1Cc1ccccc1`, the inhibition is 10%.

As to `NC(=O)C1CCN(C(=O)CSCc2ccc(Br)cc2)CC1`, the inhibition is 5%.

On to `COCCN1Cc2cccc(C(=O)NCc3ccco3)c2C1=O`, for which the inhibition was -9%.

Consider `CC(C)NC(=O)CCc1c[nH]c2ccccc12`, for which the inhibition is 13%.

In the case of `Cc1ccc(C(=O)COC(=O)c2cc3cc(Br)ccc3oc2=O)cc1`, the inhibition is -19%.

Turning to `Cn1nc(NCc2ccc(Cl)cc2)c(=O)n(C)c1=O`, the inhibition was -8%.

Take `Cc1ccc(-c2cc(C(=O)N3CCCCC3C)[nH]n2)cc1C` (stereo not given): the inhibition was -28%.

`CCOc1ccc(NC(=O)Cn2c(=O)n(CC(=O)NC3CCCC3)c(=O)c3ccccc32)cc1`: the inhibition was -11%.

Take `CCCc1nnc(SCC(=O)N2CCCC2)n1CCOC`: the inhibition is 3%.

In the case of `COc1cccc(C2NC(=O)NC(C)=C2C(=O)c2ccccc2)c1` (stereo not given), the inhibition was -13%.

For the compound `CC1(C)CC(=NNC(N)=S)CC(C)(C)N1`, the inhibition is 0%.

As to `CC(=O)Nc1ccc(NC2SC(=O)NC2=O)cc1` (stereo not given), the inhibition is 7%.

For `CC(=O)N1CCc2c(sc3c2c(=O)n(Cc2ccccc2)c(=O)n3Cc2cccc(C)c2)C1`, the inhibition was -4%.

With `COc1ccccc1/C=C1\SC(=O)N(c2ccccc2)C1=O`, the inhibition is -8%.

As for `O=C(Nc1cccc(C(F)(F)F)c1)/C(=C\c1cccnc1)NC(=O)c1cccs1`, the inhibition is -22%.

For the compound `COc1ccc(C)cc1NC(=O)CSC1CCCC1`, the inhibition is -1%.
